Calls of active or inactive are those of the source. Rule for the calls: active = hit-call score of the fitted dose curve at least 0.9, where 1 is the maximum; inactive = score below 0.9.
How the values were obtained:
[1] = ATG_M_32_CIS: Attagene CIS-FACTORIAL HepG2 Assay for M32 Transcription Factor (Internal Marker) (AID 2282949); settings: HepG2 Attagene cis-factorial M32 reporter, mRNA; actives raise or lower the signal;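 note: background control marker of the multiplexed CIS panel rather than a real target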
How it was run: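 Using DMSO as baseline, bidirectional curve fits were applied to reporter mRNA signals. These came from transiently transfected HepG2 cells exposed for 24 h, with RNA analysed by RT-PCR, FAM primer extension, HpaI digestion and CE.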

[2] = ATG_M_06_CIS: Attagene CIS-FACTORIAL HepG2 Assay for M06 Transcription Factor (Internal Marker) (AID 2282950); settings: HepG2 Attagene CIS-FACTORIAL M06 internal marker reporter; actives raise or lower the signal
How it was run: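 Fluorescence-labelled RT-PCR products from cis-promoter reporter units, cut with HpaI and resolved by capillary electrophoresis, give the signal. Cells are human HepG2, dosed for 24 h. Serves as background control, fitted relative to DMSO.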

[3] = biological target: Hypoxia-inducible factor 1-alpha (Homo sapiens) (UniProt Q16665); test: ATG_HIF1a_CIS: Attagene CIS-FACTORIAL HepG2 Assay for human Hypoxia Inducible Factor 1 (HIF1A) (AID 2282951); settings: HepG2 Attagene cis-factorial HIF1a reporter transcription; actives raise or lower the signal
Sequence of Hypoxia-inducible factor 1-alpha (Homo sapiens) (Q16665 whole entry, looked up): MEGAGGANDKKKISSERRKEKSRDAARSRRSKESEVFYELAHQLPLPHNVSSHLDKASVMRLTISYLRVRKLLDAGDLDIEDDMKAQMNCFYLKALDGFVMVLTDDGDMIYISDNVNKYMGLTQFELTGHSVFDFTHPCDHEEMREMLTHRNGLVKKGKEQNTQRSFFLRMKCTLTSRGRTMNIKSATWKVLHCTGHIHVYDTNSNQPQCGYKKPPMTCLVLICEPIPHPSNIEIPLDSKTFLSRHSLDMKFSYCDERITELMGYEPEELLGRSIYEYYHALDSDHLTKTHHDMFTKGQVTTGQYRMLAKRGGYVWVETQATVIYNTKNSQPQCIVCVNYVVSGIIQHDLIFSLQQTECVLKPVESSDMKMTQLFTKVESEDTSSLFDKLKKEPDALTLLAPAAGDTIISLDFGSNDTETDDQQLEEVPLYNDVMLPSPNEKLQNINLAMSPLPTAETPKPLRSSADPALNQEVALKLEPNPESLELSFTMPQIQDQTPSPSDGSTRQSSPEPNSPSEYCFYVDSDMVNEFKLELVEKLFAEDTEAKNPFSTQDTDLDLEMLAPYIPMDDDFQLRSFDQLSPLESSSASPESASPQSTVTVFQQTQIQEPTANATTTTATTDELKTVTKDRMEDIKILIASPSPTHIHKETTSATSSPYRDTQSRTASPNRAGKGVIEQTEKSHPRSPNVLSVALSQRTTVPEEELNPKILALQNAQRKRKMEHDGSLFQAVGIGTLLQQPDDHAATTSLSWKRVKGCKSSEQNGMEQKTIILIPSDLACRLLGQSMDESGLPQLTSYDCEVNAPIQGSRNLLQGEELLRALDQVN
How it was run: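 Measures endogenous transcription-factor activity through cis-regulated reporter mRNA in HepG2. Cells dosed 24 h; transcripts quantified by RT-PCR with 6-FAM-labelled products separated by capillary electrophoresis; DMSO serves as negative control.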

[4] = biological target: Hepatocyte nuclear factor 6 (Homo sapiens) (UniProt Q9UBC0); test: ATG_HNF6_CIS: Attagene CIS-FACTORIAL HepG2 Assay for human Hepatocyte Nuclear Factor 6 (HNF6) (AID 2282952); settings: HepG2 Attagene cis-factorial HNF6 reporter transcription; actives raise or lower the signal
Sequence of Hepatocyte nuclear factor 6 (Homo sapiens) (Q9UBC0 whole entry, looked up): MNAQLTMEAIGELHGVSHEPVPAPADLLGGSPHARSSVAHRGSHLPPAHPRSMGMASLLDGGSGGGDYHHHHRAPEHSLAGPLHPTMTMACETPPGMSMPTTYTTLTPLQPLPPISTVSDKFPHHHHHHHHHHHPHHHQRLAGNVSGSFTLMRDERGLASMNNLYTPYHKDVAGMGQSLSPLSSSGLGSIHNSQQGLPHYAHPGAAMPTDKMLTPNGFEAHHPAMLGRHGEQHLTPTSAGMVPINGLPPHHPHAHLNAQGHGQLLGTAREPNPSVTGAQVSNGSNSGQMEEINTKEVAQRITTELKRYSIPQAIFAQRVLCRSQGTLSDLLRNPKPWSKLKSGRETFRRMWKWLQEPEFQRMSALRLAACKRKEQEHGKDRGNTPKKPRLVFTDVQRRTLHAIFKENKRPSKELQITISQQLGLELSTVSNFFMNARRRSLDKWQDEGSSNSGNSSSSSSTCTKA
How it was run: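 Endogenous transcription factor activity in human HepG2 liver cells was captured through cis-regulated reporter constructs. After 24 h treatment, reporter mRNA was measured by RT-PCR with capillary electrophoresis, and activity was fitted in both directions relative to DMSO.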

[5] = biological target: Heat shock factor protein 1 (Homo sapiens) (UniProt Q00613); test: ATG_HSE_CIS: Attagene CIS-FACTORIAL HepG2 Assay for human Heat Shock Transcription Factor 1 (HSE) (AID 2282953); settings: HepG2 HSE cis-reporter, Attagene RNA transcription; actives raise or lower the signal
Sequence of Heat shock factor protein 1 (Homo sapiens) (Q00613 whole entry, looked up): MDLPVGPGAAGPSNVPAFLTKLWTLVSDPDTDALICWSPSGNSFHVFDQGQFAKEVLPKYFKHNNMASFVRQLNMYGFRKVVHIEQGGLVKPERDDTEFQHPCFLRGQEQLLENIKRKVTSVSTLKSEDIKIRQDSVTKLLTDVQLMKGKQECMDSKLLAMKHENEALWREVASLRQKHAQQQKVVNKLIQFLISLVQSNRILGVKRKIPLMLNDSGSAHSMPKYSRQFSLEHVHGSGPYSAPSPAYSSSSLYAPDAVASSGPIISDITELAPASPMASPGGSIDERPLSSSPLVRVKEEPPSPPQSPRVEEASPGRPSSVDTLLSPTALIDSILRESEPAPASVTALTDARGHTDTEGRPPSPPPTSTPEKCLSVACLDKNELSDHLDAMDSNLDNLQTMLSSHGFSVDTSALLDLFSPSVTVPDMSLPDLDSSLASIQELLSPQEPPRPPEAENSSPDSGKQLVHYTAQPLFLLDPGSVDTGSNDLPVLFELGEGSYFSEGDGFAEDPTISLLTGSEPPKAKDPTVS
How it was run: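 After a 24 h incubation with test chemical, transfected HepG2 cells were harvested for RNA; reporter transcripts were measured by RT-PCR and capillary electrophoresis. Values reflect gain or loss of signal relative to DMSO.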

[6] = ATG_MRE_CIS: Attagene CIS-FACTORIAL HepG2 Assay for human Metal Responsive Element (MRE) (AID 2282954); settings: HepG2 MRE cis-reporter transcription, Attagene multiplex; actives raise or lower the signal
How it was run: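 Multiplexed cis-reporter assay in human HepG2 liver cells, 24 h incubation with test chemical. Reporter transcripts measured by RT-PCR and capillary electrophoresis; values from bidirectional curve fitting versus DMSO.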

[7] = ATG_PBREM_CIS: Attagene CIS-FACTORIAL HepG2 Assay for human Phenobarbital-responsive Enhancer Module (PBREM) (AID 2282955); settings: HepG2 PBREM cis-reporter, Attagene multiplexed transcription; actives raise or lower the signal
How it was run: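 Fluorescence of labelled reporter cDNA fragments, resolved by capillary electrophoresis, gives mRNA induction in transfected HepG2 cells treated for 24 h; DMSO serves as negative control and baseline.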

[8] = biological target: Paired box protein Pax-6 (Homo sapiens) (UniProt P26367); test: ATG_Pax6_CIS: Attagene CIS-FACTORIAL HepG2 Assay for human Paired Box 6 (PAX6) (AID 2282956); settings: HepG2 CIS-FACTORIAL PAX6 reporter transcription, RNA readout; actives raise or lower the signal
Sequence of Paired box protein Pax-6 (Homo sapiens) (P26367 whole entry, looked up): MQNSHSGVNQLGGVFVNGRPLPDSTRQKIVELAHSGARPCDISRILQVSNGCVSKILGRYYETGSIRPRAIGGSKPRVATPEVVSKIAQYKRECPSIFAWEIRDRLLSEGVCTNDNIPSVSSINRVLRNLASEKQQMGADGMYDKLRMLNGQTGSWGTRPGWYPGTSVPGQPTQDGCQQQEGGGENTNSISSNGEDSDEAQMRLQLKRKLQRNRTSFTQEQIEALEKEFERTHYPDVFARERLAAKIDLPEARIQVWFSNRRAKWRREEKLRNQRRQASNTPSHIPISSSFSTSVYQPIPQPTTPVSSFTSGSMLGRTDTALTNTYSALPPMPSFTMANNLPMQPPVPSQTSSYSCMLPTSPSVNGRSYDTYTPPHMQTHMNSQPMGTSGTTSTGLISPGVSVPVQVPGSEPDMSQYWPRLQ
How it was run: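 DMSO-referenced bidirectional fits of reporter mRNA fluorescence; HepG2 with transient cis-promoter MRTUs, 24 h post-dose, RT-PCR plus capillary electrophoresis detection.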

[9] = ATG_PXRE_CIS: Attagene CIS-FACTORIAL HepG2 Assay for human Pregnane X Receptor Element (PXRE) (AID 2282957); settings: HepG2 Attagene CIS-FACTORIAL PXRE reporter, mRNA; actives raise or lower the signal
How it was run: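 Endogenous transcription factor activity in HepG2 was gauged through induction of reporter mRNA driven by a cis-regulating promoter element, sampled 24 h post-treatment. Activity was fitted in both directions against DMSO negative control.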

[10] = ATG_PPRE_CIS: Attagene CIS-FACTORIAL HepG2 Assay for human Peroxisome Proliferator-activated Response Element (PPRE) (AID 2282958); settings: HepG2 PPRE cis-element reporter, Attagene transcription factor profiling; actives raise or lower the signal
How it was run: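 Cells are first transfected transiently with the multiplexed reporter library, then dosed for 24 h. Total RNA is reverse-transcribed, amplified, fluorescently end-labeled and HpaI-cut before capillary electrophoresis; activity is fitted bidirectionally against DMSO controls.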

[11] = ATG_RORE_CIS: Attagene CIS-FACTORIAL HepG2 Assay for human RAR-related Orphan Receptor Element (RORE) (AID 2282959); settings: HepG2 Attagene cis-factorial RORE reporter, mRNA; actives raise or lower the signal
How it was run: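 Cells were HepG2 carrying transfected cis-regulated reporter constructs, dosed for 24 hours. Total RNA was reverse-transcribed and reporter cDNA amplified, fluorescently labeled and sized by capillary electrophoresis. Activity was fitted bidirectionally relative to DMSO.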

[12] = biological target: Transcription factor Sp1 (Homo sapiens) (UniProt P08047); test: ATG_Sp1_CIS: Attagene CIS-FACTORIAL HepG2 Assay for human Specificity Protein 1 (Sp1) (AID 2282961); settings: HepG2 Sp1 cis-reporter transcription, actives raise or lower the signal
Sequence of Transcription factor Sp1 (Homo sapiens) (P08047 whole entry, looked up): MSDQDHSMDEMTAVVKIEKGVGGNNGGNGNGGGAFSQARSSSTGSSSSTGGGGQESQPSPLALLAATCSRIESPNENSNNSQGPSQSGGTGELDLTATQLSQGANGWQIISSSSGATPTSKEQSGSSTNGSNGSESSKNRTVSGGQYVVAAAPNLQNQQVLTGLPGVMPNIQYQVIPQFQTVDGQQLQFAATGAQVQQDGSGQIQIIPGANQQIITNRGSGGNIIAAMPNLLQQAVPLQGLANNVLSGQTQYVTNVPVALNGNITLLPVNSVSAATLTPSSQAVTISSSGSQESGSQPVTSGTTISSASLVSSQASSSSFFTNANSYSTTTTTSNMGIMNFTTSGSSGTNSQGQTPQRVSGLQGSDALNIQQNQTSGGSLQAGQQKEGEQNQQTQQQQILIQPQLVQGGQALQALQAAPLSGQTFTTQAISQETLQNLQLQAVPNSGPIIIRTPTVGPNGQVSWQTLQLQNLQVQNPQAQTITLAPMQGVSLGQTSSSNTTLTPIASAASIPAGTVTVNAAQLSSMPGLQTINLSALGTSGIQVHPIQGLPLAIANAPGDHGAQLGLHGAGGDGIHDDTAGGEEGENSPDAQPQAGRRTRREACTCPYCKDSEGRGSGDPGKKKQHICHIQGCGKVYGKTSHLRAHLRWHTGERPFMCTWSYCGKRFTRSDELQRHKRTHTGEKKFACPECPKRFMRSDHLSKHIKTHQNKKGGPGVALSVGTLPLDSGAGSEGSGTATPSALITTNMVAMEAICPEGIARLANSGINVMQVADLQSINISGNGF
How it was run: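 Endogenous Sp1 activity was gauged in human liver HepG2 cells bearing transfected reporter units under a cis-regulating promoter. After 24 h dosing, reporter mRNA was quantified by RT-PCR with capillary electrophoresis, and activity fitted bidirectionally versus DMSO.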

[13] = ATG_SREBP_CIS: Attagene CIS-FACTORIAL HepG2 Assay for human Sterol Regulatory Element Binding (SREBP) (AID 2282962); settings: HepG2 Attagene cis-factorial SREBP reporter, mRNA; actives raise or lower the signal
How it was run: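 In this cis-format assay, HepG2 liver cells express reporters controlled by promoter elements responsive to native transcription factors. Exposure lasts 24 h; reporter mRNA fluorescence from capillary electrophoresis gives the signal, fitted bidirectionally against DMSO.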

[14] = biological target: Signal transducer and activator of transcription 3 (Homo sapiens) (UniProt P40763); test: ATG_STAT3_CIS: Attagene CIS-FACTORIAL HepG2 Assay for human Signal Transducer and Activator of Transcription 3 (STAT3) (AID 2282963); settings: HepG2, Attagene cis-factorial STAT3 reporter transcription; actives raise or lower the signal
Sequence of Signal transducer and activator of transcription 3 (Homo sapiens) (P40763 whole entry, looked up): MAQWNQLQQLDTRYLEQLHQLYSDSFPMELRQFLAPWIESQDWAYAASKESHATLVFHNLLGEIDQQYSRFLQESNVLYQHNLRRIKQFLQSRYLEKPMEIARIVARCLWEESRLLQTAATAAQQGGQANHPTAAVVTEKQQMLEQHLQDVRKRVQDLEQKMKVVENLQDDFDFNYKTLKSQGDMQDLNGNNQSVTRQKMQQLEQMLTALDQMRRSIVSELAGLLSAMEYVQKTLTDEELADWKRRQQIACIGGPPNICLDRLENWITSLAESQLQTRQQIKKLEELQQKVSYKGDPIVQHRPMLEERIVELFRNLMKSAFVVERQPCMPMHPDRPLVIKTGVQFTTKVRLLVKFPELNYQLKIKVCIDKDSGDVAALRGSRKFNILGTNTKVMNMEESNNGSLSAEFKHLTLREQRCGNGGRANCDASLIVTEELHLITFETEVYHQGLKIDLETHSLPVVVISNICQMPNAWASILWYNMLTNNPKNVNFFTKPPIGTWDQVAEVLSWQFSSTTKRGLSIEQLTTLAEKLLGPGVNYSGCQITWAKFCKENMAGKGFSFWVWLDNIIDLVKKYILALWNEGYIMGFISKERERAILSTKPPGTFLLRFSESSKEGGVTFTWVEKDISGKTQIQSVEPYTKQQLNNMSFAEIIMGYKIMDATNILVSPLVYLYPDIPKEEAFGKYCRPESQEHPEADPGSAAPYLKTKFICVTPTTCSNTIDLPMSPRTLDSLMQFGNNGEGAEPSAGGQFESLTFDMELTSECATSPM
How it was run: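 Cis-factorial format: endogenous transcription factors in HepG2 drive transfected reporter units. After 24 h treatment, reporter RNA was reverse-transcribed, amplified, FAM-labelled and HpaI-digested before CE analysis; activity scored in both directions against DMSO.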

[15] = ATG_TA_CIS: Attagene CIS-FACTORIAL HepG2 Assay for human TA Basal Promoter (AID 2282964); settings: HepG2 Attagene CIS-factorial TA basal promoter reporter; actives raise or lower the signal
How it was run: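 Multiplexed mRNA reporter assay, HepG2, 24 h. Reporter cDNA amplified, 6-FAM primer-extended, HpaI-cut, CE-sized; DMSO = negative control and baseline.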

[16] = ATG_TCF_b_cat_CIS: Attagene CIS-FACTORIAL HepG2 Assay for human T-Cell-Factor with beta-catenin (TCF/b-cat) (AID 2282965); settings: HepG2 TCF/beta-catenin cis-reporter transcription, actives raise or lower the signal
How it was run: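 Endogenous TCF/LEF activity read as reporter transcript level via RT-PCR and capillary electrophoresis fluorescence in transfected HepG2, 24 h exposure; gain or loss of signal fitted against DMSO controls.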

[17] = ATG_TAL_CIS: Attagene CIS-FACTORIAL HepG2 Assay for human TAL Basal Promoter (AID 2282966); settings: HepG2 Attagene cis-factorial TAL promoter reporter; actives raise or lower the signal;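 note: background control endpoint measuring basal TAL promoter reporter mRNA not a specific factor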
How it was run: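 Endogenous transcription-factor activity is sensed in HepG2 cells through transfected cis-promoter reporter constructs. After 24 h dosing, reporter transcripts are quantified by RT-PCR and capillary electrophoresis. Gain or loss of signal is fitted relative to DMSO.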

[18] = ATG_TGFb_CIS: Attagene CIS-FACTORIAL HepG2 Assay for human Transforming Growth Factor (TGF) (AID 2282967); settings: HepG2 Attagene CIS TGFb reporter, mRNA transcription; actives raise or lower the signal
How it was run: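 Transcript-level reporter readout: HepG2 transfectants, 24 h exposure, RNA to cDNA, reporter-specific PCR, fluorescent primer extension, capillary sizing against ROX standards. Gain- or loss-of-signal relative to DMSO.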

[19] = ATG_VDRE_CIS: Attagene CIS-FACTORIAL HepG2 Assay for human Vitamin D Receptor Element (VDRE) (AID 2282968); settings: HepG2 VDRE cis-reporter transcription, actives raise or lower the signal
How it was run: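 Measures endogenous factor activity through cis-element-driven reporter transcripts in transiently transfected HepG2. Cells are treated 24 h; reporter mRNA is quantified by RT-PCR and capillary electrophoresis; fitting is bidirectional.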

[20] = ATG_Sox_CIS: Attagene CIS-FACTORIAL HepG2 Assay for human SRY-box transcription factor (SOX) (AID 2282960); settings: HepG2 Attagene cis-factorial SOX reporter, mRNA; actives raise or lower the signal
How it was run: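 Transient MRTU transfection of HepG2; 24 h compound incubation; TriZol RNA, oligo(dT) RT, PCR, 6-FAM primer extension, HpaI cut, CE. Bidirectional fit, DMSO = baseline.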

Measured: AC50

C=CC(=O)OCC(CO)(COCC(COC(=O)C=C)(COC(=O)C=C)COC(=O)C=C)COC(=O)C=C
active: [3] 2.92 µM | [6] 2.9 µM | [8] 2.71 µM | [11] 2.71 µM | [12] 3.37 µM | [13] 2.85 µM | [16] 0.426 µM | [19] 0.722 µM
not listed: [20]
inactive: all other assays above

OCC1CCC(CO)CC1 (stereo unspecified)
not listed: [10] | [17]
inactive: all other assays above

C=CCOCC(CO)(CO)CO
active: [9] 25.3 µM
not listed: [13]
inactive: all other assays above

CCCCCCOC(=O)c1ccc(O)cc1
inactive: [1] | [2] | [3] | [20] | [14] | [15] | [16]
active: [4] 52.7 µM | [5] 60.8 µM | [6] 59.6 µM | [7] 29.8 µM | [8] 53.7 µM | [9] 13 µM | [10] 22.9 µM | [11] 51.2 µM | [12] 37.1 µM | [13] 33.4 µM | [19] 49.9 µM

c1ccc(CNc2ncnc3c2ncn3C2CCCCO2)cc1 (stereo unspecified)
active: [7] 23.3 µM | [9] 4.73 µM | [19] 22.9 µM
not listed: [11]
inactive: all other assays above

CCCCCCCCCCCCCCCC(=O)OC
not listed: [10]
inactive: all other assays above

O=C1c2ccc(O)c(O)c2C(=O)c2c(O)ccc(O)c21
active: [3] 12.6 µM | [9] 13.5 µM
not listed: [10]
inactive: all other assays above

From PubChem BioAssay (EPA / NIEHS)
